Bioassay records from PubChem BioAssay.
The list is not random: actives were taken first. Their share in the collection is about 19%.
TDP1 cell noCPT: qHTS for Inhibitors of human tyrosyl-DNA phosphodiesterase 1 (TDP1): qHTS in cells in absence of CPT. DT40 Tdp1-/- hTDP1 cells, no CPT, ATP luminescence, 48 h. AID 686978, 2013. Potency, µM (top dose mostly 46.2 µM), actives largely listed as inhibitors. 15% of 420,000 active; note: nearly all actives have a fitted effect of over 55% in size
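Readout: luminescence from CellTiter-Glo after 30 min in the dark at RT. Cells: DT40 Tdp1-/- with stable hTDP1, 400/well. Exposure: compounds alone, ≥48 hr, 37 °C.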
IL-1B inflam inh: inflammasome signaling inhibition, IL-1 beta readout; AID 743279; THP-1 LPS/ATP IL-1B secretion, AlphaLISA, 16 h; hits give low values; activity change, % at 57.5 µM; 4.7% of 360,000 active; in the data active = activity change below about -50%; inconclusive = mostly about -30% to -49%
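Secreted IL-1B measured by AlphaLISA bead assay after 16 h compound exposure of THP-1 cells; compounds (final up to 57.5 uM) added 1 h before LPS (250 ng/mL) and ATP (1.25 mM) stimulation; lower signal means less secretion.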
HT1080NT lethal: kills 2HG-producing HT-1080-NT fibrosarcoma cells; 1.6% of 360,000 active; AID 686970; HT-1080-NT fibrosarcoma viability, CellTiter-Glo ATP luminescence, 48 h; Potency, µM (series often up to 46.1 µM), actives largely listed as cytotoxic;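 note: NT is the 2HG producing partner of a matched IDH1 knockdown line; nearly all actives have a fitted effect of over 55% in size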
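A 48-hour cytotoxicity screen used HT-1080-NT cells plated 2 hours before compound delivery. ATP-based CellTiter-Glo luminescence measured viability, normalized to DMSO and no-cell controls.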
HT1080 IDH1KD tx: kills HT-1080 cells with IDH1 knockdown. HT-1080 IDH1 knockdown viability, ATP luminescence, 48 h. Potency, µM (top dose mostly 46.1 µM), hits mostly cytotoxic. 2% of 360,000 active. AID 686971
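In this qHTS, HT-1080 cells depleted of IDH1 are exposed for 48 h at 37 °C to compound titrations. Toxicity is scored from CellTiter-Glo luminescence, with DMSO as full viability and medium alone as none.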
TDP1 cell CPT: DT40-hTDP1 cell growth loss with CPT; AID 686979; Potency, µM (titrated, usually from 46.2 µM), hits mostly inhibitors; 12% of 420,000 active; chicken DT40 Tdp1-/-;hTDP1 cells + 20 nM CPT, ATP luminescence, 48 h; note: nearly all actives have a fitted effect of over 55% in size
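Chicken DT40 Tdp1-/- cells complemented with human TDP1, 400 cells/well, exposed to compounds plus 20 nM camptothecin for at least 48 h at 37 C; viability read as ATP content by CellTiter-Glo luminescence.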
Of the large screens only hits and unclear results are named; the others gave an inactive call; ! = a repeat was not active. Unless noted, calls come from the whole dose curve; as a rule, active = well fitted curve in the direction sought with a large enough effect; inconclusive = small, poorly fitted or top-dose-only effect, or another doubt; inactive = no such curve, though single readings can be large; an effect the other way counts as inactive or inconclusive.

CC(CC(=O)NCCc1ccc(Cl)cc1)S(=O)(=O)c1ccc2c(c1)NC(=O)CO2 (stereo unspecified)	TDP1 cell CPT inconclusive
CC(=O)NC(c1ccc(C(C)C)cc1)c1ccc2cccnc2c1O (stereo unspecified)	TDP1 cell noCPT 1.3µM, HT1080NT lethal inconclusive, HT1080 IDH1KD tx inconclusive, TDP1 cell CPT 2.59µM
COc1cc2c(cc1OC)CN(C(=O)c1ccc(N3CCCC3)c([N+](=O)[O-])c1)CC2	TDP1 cell noCPT 23µM, IL-1B inflam inh -56, TDP1 cell CPT 21µM
Cc1nc(N2CCOCC2)c2c(C(=O)NCc3ccc(Cl)cc3)c(C)oc2n1	none (no result: IL-1B inflam inh, HT1080NT lethal, HT1080 IDH1KD tx)
O=C(Nc1ccccc1Cl)NC1CCCCCCC1	none
Cc1ccccc1NC(=O)COC(=O)c1cc(S(=O)(=O)N2CCOCC2)ccc1C	none
C/C(N)=C(/C#N)C(=O)CSc1nc(C2CCCCC2)n(-c2ccccc2)n1	TDP1 cell noCPT inconclusive, TDP1 cell CPT 13µM!
Cc1ccc(C)c2[nH]c(=O)c(CN(CCN3CCCC3)C(=O)Nc3ccc(F)cc3)cc12	TDP1 cell noCPT 15µM, IL-1B inflam inh inconclusive, HT1080NT lethal 16µM, HT1080 IDH1KD tx inconclusive, TDP1 cell CPT inconclusive
CCOc1cccc(/C=C/c2ccc3cccc(O)c3n2)c1O	TDP1 cell noCPT 21µM, IL-1B inflam inh -97, HT1080 IDH1KD tx inconclusive, TDP1 cell CPT 15µM
NNC(=O)CCn1nnc2ccccc21	none
CC(C)CN(C(=O)COC(=O)COc1ccc2c(c1)CCC2)c1c(N)n(Cc2ccccc2)c(=O)[nH]c1=O	none
COc1ccc(Cl)cc1-c1nc(SCC(=O)NC(C)C(C)C)n[nH]1 (stereo unspecified)	none
CCCOc1ccc(N2C(=O)C/C(=C\c3ccccc3)C2=O)cc1	TDP1 cell noCPT inconclusive, TDP1 cell CPT inconclusive
Cc1onc(-c2ccccc2)c1C(=O)N1CCCC(C)(C(=O)NS(=O)(=O)C2CC2)C1 (stereo unspecified)	TDP1 cell noCPT inconclusive, TDP1 cell CPT inconclusive
COc1ccccc1-c1noc(CSc2nc3ccc(C)cc3[nH]2)n1	TDP1 cell noCPT 16.4µM, TDP1 cell CPT inconclusive (no result: IL-1B inflam inh, HT1080NT lethal, HT1080 IDH1KD tx)
CCOC(=O)c1sc(NC(=O)c2ccccc2OCC)nc1C	TDP1 cell noCPT inconclusive, TDP1 cell CPT 21µM
O=C(/C=C/c1ccc(Cl)cc1)NCc1ccco1	TDP1 cell noCPT inconclusive, TDP1 cell CPT inconclusive
COc1ccccc1CNC(=O)c1cn(C)c(=O)c2cc(OC)c(OC)cc12	TDP1 cell noCPT 21µM, TDP1 cell CPT 18µM
CCNc1nn2ccccc2c1/C=C(\C#N)C(=O)OCC	TDP1 cell noCPT 16µM, TDP1 cell CPT inconclusive
Cc1nn2cc(-c3cccc(Cl)c3)cnc2c1Br	TDP1 cell noCPT 5.8µM, HT1080 IDH1KD tx inconclusive, TDP1 cell CPT inconclusive
CCOc1ccc(-c2cn3c(n2)sc2cc(C(=O)NCCCN4CCCCCC4)ccc23)cc1	TDP1 cell noCPT 6.5µM, TDP1 cell CPT 5.8µM (no result: IL-1B inflam inh, HT1080NT lethal, HT1080 IDH1KD tx)
Nc1nonc1-c1nc2ccccc2n1CC(=O)Nc1cccc(Cl)c1Cl	TDP1 cell noCPT 5.8µM, TDP1 cell CPT 5.2µM (no result: IL-1B inflam inh, HT1080NT lethal, HT1080 IDH1KD tx)
Cc1cc(Cl)cc(Cl)c1OCCOCCN(C)C	TDP1 cell noCPT 14.6µM, TDP1 cell CPT inconclusive
CCc1ccc(-n2nc(C)c3c(C)cc(=O)n(CC(=O)Nc4cc(Cl)ccc4OC)c32)cc1	none (no result: IL-1B inflam inh, HT1080NT lethal, HT1080 IDH1KD tx)
CCN(CC)S(=O)(=O)c1ccc(S(=O)(=O)N2CCCC(C(=O)NC3CC3)C2)cc1 (stereo unspecified)	TDP1 cell noCPT 5.8µM, TDP1 cell CPT 1.3µM
Cc1c(C#N)c(O)n(CCO)c(=O)c1N=Nc1ccc(S(N)(=O)=O)cc1	none
CCOC(=O)[C@]12CCCC=C1N(Cc1ccco1)C(=O)[C@H](CC(=O)NCCCCc1ccccc1)C2	TDP1 cell noCPT inconclusive, IL-1B inflam inh inconclusive, HT1080 IDH1KD tx inconclusive, TDP1 cell CPT 23µM
CC(C)Oc1ccc(CN2CCC2(C)C(=O)Nc2cnc3ccccc3c2)cc1 (stereo unspecified)	TDP1 cell noCPT inconclusive, TDP1 cell CPT 18.4µM
CCc1ccc(N(C(=O)CCC(=O)Nc2cc(C)on2)C(C(=O)NC(C)(C)C)c2ccc(OC)cc2)cc1 (stereo unspecified)	TDP1 cell noCPT 21µM, TDP1 cell CPT inconclusive
CCN1CCN(c2ccc(NC(=O)CCc3c(C)nc4c(-c5ccc(F)cc5)c(C)nn4c3C)cc2)CC1	TDP1 cell noCPT 5.8µM, IL-1B inflam inh inconclusive, TDP1 cell CPT 10µM
O=C(CN1CCCCC1)Nc1nc(-c2ccc(Cl)cc2)cs1	IL-1B inflam inh -82, TDP1 cell CPT inconclusive
O=C(NCCC(=O)N1CCC2(CC1)NCCc1[nH]cnc12)c1ccc(Br)cc1	none
O=C(c1cc(-c2cccs2)nc2ccccc12)N1CCN(c2ccccc2)CC1	TDP1 cell noCPT inconclusive, HT1080 IDH1KD tx inconclusive, TDP1 cell CPT inconclusive
Cc1ncc2c(c1CNC(=O)c1cncs1)CCN(C(=O)c1ccc(-c3ccccc3)cc1)C2	none (no result: IL-1B inflam inh, HT1080NT lethal, HT1080 IDH1KD tx)
CCOC(=O)C1C(=O)CC(=O)C(C(=O)OCC)C1c1ccc(O)cc1 (stereo unspecified)	none
O=C(NCC1CCCO1)/C(=C/c1cn(-c2ccccc2)nc1-c1cccnc1)NC(=O)c1ccccc1 (stereo unspecified)	TDP1 cell noCPT inconclusive, IL-1B inflam inh inconclusive, TDP1 cell CPT inconclusive
COc1ccc(C(CC(=O)c2ccccc2)S(=O)(=O)c2ccc(C)cc2)cc1 (stereo unspecified)	TDP1 cell noCPT 14µM, TDP1 cell CPT inconclusive
COc1ccc(CCN2CCCn3c2nc2c3c(=O)n(C)c(=O)n2C)cc1OC	TDP1 cell CPT inconclusive
O=C(CN1CCOCC1)Nc1nc(-c2ccccc2)cs1	TDP1 cell noCPT inconclusive
CC[C@]12c3[nH]c4cc(-c5ccco5)ccc4c3CCN1C(=O)[C@@H](CC(=O)NCC13CC4CC(CC(C4)C1)C3)C[C@@H]2C(=O)N1CCN(C(=O)c2ccco2)CC1	TDP1 cell noCPT 21µM, IL-1B inflam inh -54, HT1080NT lethal inconclusive, HT1080 IDH1KD tx inconclusive, TDP1 cell CPT 9.2µM
CCOc1ccc(NC(=O)CCc2c(C)nc3nc(-c4cc(OC)cc(OC)c4)nn3c2C)cc1	TDP1 cell noCPT inconclusive (no result: IL-1B inflam inh, HT1080NT lethal, HT1080 IDH1KD tx)
CCn1cc(C(=O)NCc2ccc3c(c2)OCO3)c(=O)c2cc(F)c(N3CCN(C(=O)c4ccco4)CC3)cc21	TDP1 cell noCPT 10µM, IL-1B inflam inh -59, HT1080NT lethal 18µM, HT1080 IDH1KD tx 18µM, TDP1 cell CPT 12µM
COc1ccc(N(C(C)C(=O)Nc2ccc(S(=O)(=O)N3CCOCC3)cc2)S(C)(=O)=O)cc1 (stereo unspecified)	TDP1 cell noCPT inconclusive
O=C(NCc1ccccc1)C(CCc1ccccc1)n1c(=O)c(-c2ccccc2)nc2ccccc21 (stereo unspecified)	TDP1 cell noCPT 2.3µM, HT1080NT lethal inconclusive, HT1080 IDH1KD tx inconclusive
COc1cccc(CNC(=O)c2c(OC)cc(=O)n3c2CCN(C(=O)c2ccoc2C)CC3)c1	none (no result: IL-1B inflam inh, HT1080NT lethal, HT1080 IDH1KD tx)
NC(=O)NC(=O)CSc1nc(C2CCCCC2)n(-c2ccccc2)n1	TDP1 cell noCPT inconclusive
O=C(Nc1cccc(Cl)c1)N1CCCC1	TDP1 cell noCPT 26µM, TDP1 cell CPT 16µM
CC(C)(C)Cc1c(-c2cccc(Cl)c2)nc2ccc(Cl)cn12	TDP1 cell noCPT inconclusive, TDP1 cell CPT inconclusive
COc1ccc(/C=C/C(=O)OCC(=O)N2c3ccccc3CC2C)cc1 (stereo unspecified)	TDP1 cell CPT inconclusive
CCc1c(C(=O)Nc2ccc(S(=O)(=O)N3CCOCC3)cc2)csc1C	TDP1 cell noCPT 18µM, TDP1 cell CPT 23µM
